Only some compounds are listed: those with a hit (about 6.7% of all), similar ones and a draw of the others.
C diff growth = C. difficile growth inhibitors, primary screen, HTS; Clostridium difficile clinical isolate growth, OD600, 24 h; stronger effect = lower value; growth activity, negative = inhibition, % at 16 µg/mL (by protocol); hit rate 0.25% among 86,000; AID 1259249, 2017;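 active = mean growth activity at or below -80% and every replicate also at or below -80%; inconclusive = mean at or below -80% but some replicate above -80%; inactive = mean growth activity above -80%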
T cruzi growth-1 = T. cruzi intracellular proliferation inhibitors, primary screen, cell-based, beta-gal Tulahuen parasites, NIH3T3 host, luminescence | T. cruzi beta-gal in NIH3T3, GalScreen luminescence, 90 h | inhibition, % at 8.34 µM | hit rate 5.9% among 77,000 | AID 624255, 2012;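 active = mean inhibition above about 93%, with at least 55% of replicates each passing it, limit read from the data, passing the limit was not always enough; inconclusive = only one of those two conditions holds; inactive = neither condition holds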
Pf Dd2 growth = P. falciparum Dd2 growth inhibitors, primary screen, SYBR Green fluorescence, single dose replicates | 72 h; stronger effect = lower value | activity change, % at 10 µM | hit rate 2.3% among 94,000 | AID 1159554, 2015; in the data active = activity change below about -80%; inconclusive = no clear call, values can overlap the other calls
T cruzi growth-2 = T. cruzi intracellular proliferation inhibitors, confirmation, cell-based, NIH3T3 host, beta-gal parasite, luminescence, cherry-pick | AID 651739, 2012 | inhibition, % at 8.35 µM | hit rate 72% among 5,600 | T. cruzi beta-gal in NIH3T3, GalScreen luminescence, 90 h | shares compounds with T cruzi growth-1;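 active = mean replicate inhibition above about 95% and at least 55% of replicates individually reaching it, limit read from the data; inconclusive = only one of the two criteria is met; inactive = neither criterion is met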
T cruzi growth-3 = inhibitors of intracellular T. cruzi replication, confirmation, NIH3T3 host cells, beta-gal parasites, cherry-pick, set 2; shares compounds with T cruzi growth-1; T. cruzi beta-gal in NIH3T3, GalScreen luminescence, 90 h; inhibition, % at 2.09 µM; hit rate 21% among 5,600; AID 651740, 2012;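 active = mean inhibition above about 95%, with at least 55% of replicates also reaching it, limit read from the data; inconclusive = meets just one of the two conditions; inactive = meets neither condition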
NIH3T3 tox = cytotoxicity in mouse NIH/3T3 fibroblasts, confirmation, cytotoxicity control for T. cruzi proliferation inhibitor project, cell-based, cherry-pick, single point. shares compounds with T cruzi growth-1. NIH/3T3 viability, CellTiter-Glo ATP luminescence, 90 h. cytotoxicity (signal decrease), % at 8.35 µM. hit rate 14% among 5,600;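 active = mean signal decrease across replicates above about 35% based on untreated-well scatter, with enough replicates individually passing, limit read from the data; inconclusive = no rule stated though some were filed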
3T3 cytotox 2 = NIH/3T3 fibroblast cytotoxicity, confirmation, cytotoxicity control, cell-based, cherry-pick, single point, set 2; inhibition, % at 24.9 µM; shares compounds with T cruzi growth-1; AID 651744, 2012; hit rate 56% among 5,600; NIH/3T3 viability, CellTiter-Glo ATP luminescence, 90 h;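 active = mean loss of cell viability signal at or above a set limit, and enough replicates individually reaching it; inconclusive = meets only the mean limit or only the replicate share; inactive = meets neither condition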
Large screens that a line does not name were inactive (follow-up assays come after a bar, where shown); ! = a repeat was not active.

COCC#Cc1ccc2c(c1)O[C@@H](CN(C)S(=O)(=O)c1ccc(C)cc1)[C@@H](C)CN([C@@H](C)CO)S2(=O)=O	none
COc1ccc(-c2ccc3c(c2)O[C@@H](CN(C)Cc2cccnc2)[C@@H](C)CN([C@@H](C)CO)S3(=O)=O)cc1	none (no result: T cruzi growth-1)
O=C(C[C@H]1C=C[C@@H](NC(=O)Nc2ccccc2)[C@@H](CO)O1)NCc1cccc(F)c1	none (no result: T cruzi growth-1)
O=C(C1CCCC1)N1CCCCN2[C@H](CO)[C@@H](c3ccc(-c4cccc(F)c4)cc3)[C@H]2C1	T cruzi growth-1 111 | T cruzi growth-2 104 | T cruzi growth-3 inactive | NIH3T3 tox inactive | 3T3 cytotox 2 104
C[C@H](CO)N1C[C@H](C)[C@@H](CN(C)C(=O)c2ccc3ccn(C)c3c2)OCc2cnnn2CCCC1=O	T cruzi growth-1 117.1! | T cruzi growth-2 inactive | T cruzi growth-3 inactive | NIH3T3 tox inactive | 3T3 cytotox 2 inactive
C[C@@H]1CN([C@H](C)CO)C(=O)c2cccc(NS(=O)(=O)c3cn(C)cn3)c2O[C@H]1CN(C)CC1CCCCC1	T cruzi growth-1 102 | T cruzi growth-2 inactive | T cruzi growth-3 inactive | NIH3T3 tox inactive | 3T3 cytotox 2 inactive
C[C@@H]1CN([C@@H](C)CO)C(=O)c2cccc(N(C)C)c2O[C@H]1CN(C)Cc1ccc(Cl)c(Cl)c1	none
COc1ccc(C#Cc2ccc3c(c2)[C@@H]2[C@@H](CCN2S(=O)(=O)c2ccccc2C)[C@@H](CO)N3)cc1	T cruzi growth-1 97 | T cruzi growth-2 109 | T cruzi growth-3 inactive | NIH3T3 tox inactive | 3T3 cytotox 2 55
Cc1cc(C(=O)Nc2cccc3c2O[C@@H](CN(C)Cc2ccc(C(=O)O)cc2)[C@@H](C)CN([C@H](C)CO)C3=O)n(C)n1	none (no result: T cruzi growth-1)
Cc1ccc(S(=O)(=O)Nc2ccc3c(c2)C(=O)N([C@H](C)CO)C[C@H](C)[C@H](CN(C)S(=O)(=O)c2ccc(F)cc2)OCCCC[C@H](C)O3)cc1	T cruzi growth-1 120 | T cruzi growth-2 103 | T cruzi growth-3 107 | NIH3T3 tox inactive | 3T3 cytotox 2 inactive
O=C(Nc1ccccc1)N1CCCCN2[C@H](CO)[C@H](c3ccc(C#Cc4ccccn4)cc3)[C@H]2C1	T cruzi growth-1 104 | T cruzi growth-2 99 | T cruzi growth-3 inactive | NIH3T3 tox inactive | 3T3 cytotox 2 inactive
Cc1cc(C(=O)Nc2cccc3c2O[C@@H](CN(C)Cc2ccc(C(=O)Nc4ccccc4N)cc2)[C@@H](C)CN([C@@H](C)CO)C3=O)n(C)n1	T cruzi growth-1 101.1 | T cruzi growth-2 101.7 | T cruzi growth-3 inactive | NIH3T3 tox inactive | 3T3 cytotox 2 inactive
OC[C@H]1[C@@H](c2ccc(-c3cccc(F)c3)cc2)[C@@H]2CN(Cc3cncnc3)CCCCN12	none
O=C(N[C@@H]1CC[C@@H](CCNS(=O)(=O)c2ccccc2)O[C@H]1CO)c1cccc(F)c1	none
O=C(C[C@@H]1CC[C@@H]2[C@H](COC[C@@H](O)CN2Cc2cc(F)ccc2F)O1)N1CCc2ccccc2C1	none
Cc1ccc(S(=O)(=O)Nc2ccc3c(c2)C(=O)N([C@@H](C)CO)C[C@H](C)[C@@H](CN(C)S(=O)(=O)c2ccc(F)cc2)OCCCC[C@@H](C)O3)cc1	none (no result: T cruzi growth-1)
C[C@H](CO)N1C[C@H](C)[C@H](CN(C)C(=O)Nc2ccc(F)cc2)OCCCC[C@H](C)Oc2ccc(NC(=O)C3CCCCC3)cc2C1=O	none
C[C@H](CO)N1C[C@H](C)[C@H](CN(C)Cc2ccc(Oc3ccccc3)cc2)Oc2ccc(NC(=O)c3ccncc3)cc2CC1=O	T cruzi growth-1 102.4 | T cruzi growth-2 102.2 | T cruzi growth-3 inactive | NIH3T3 tox inactive | 3T3 cytotox 2 102.8
